From PubChem BioAssay
ROC1-CUL1 inh: blocks human RBX1-Cullin-1 di-ubiquitin formation; inhibition, % at 10 µM; AID 1347404; in vitro K48 di-Ub FRET, acceptor:donor ratio, 45 min; P62877+Q13616; 140,000 tested, 0.6% active; in the data active = inhibition above about 25%
* hit, by the source's call. Only a selection was taken, and hits are over-represented in it overall.

Results for O=C(CSc1ncccc1C(=O)O)c1ccc(O)c(O)c1 ?
ROC1-CUL1 inh: 31*

Results for CC1=CC(=Cc2c(O)n(-c3cccc(Cl)c3Cl)c(=S)[nH]c2=O)C(C)=N1 ?
ROC1-CUL1 inh: 93*

Results for COc1cc(/C=C2\C(=O)NN(c3ccccc3)C2=O)cc(I)c1OCCCOc1ccc(Cl)cc1 ?
ROC1-CUL1 inh: 0

What do the screens show for `O=C(N/N=C/c1cccc(O)c1O)c1ccc(O)cc1`?
ROC1-CUL1 inh: 4

Results for O=C(COc1ccccc1-c1ccnn1-c1ccccc1)N/N=C/c1cc2ccccc2nc1Cl ?
ROC1-CUL1 inh: -4

Results for CC(C)C1Cc2c(sc3nc(SCC(=O)c4ccc(Br)cc4)nc(N)c23)CO1 (configuration not stated) ?
ROC1-CUL1 inh: -11

How did COc1ccc(CC(=O)NCc2nc(-c3ccc(NC(=O)Cc4ccccc4)cc3)oc2C)cc1 do in these assays?
ROC1-CUL1 inh: 5

Results for COc1ccc2cccc(/C=C3\C(=O)NN(c4ccc(Cl)c(Cl)c4)C3=O)c2c1 ?
ROC1-CUL1 inh: 8

How did CN(C)CCOc1ccc2c(c1)C(=O)c1ccccc1CS2 do in these assays?
ROC1-CUL1 inh: 101*

How did O=C1C(=O)N(c2nnc(SCc3ccccc3F)s2)C(c2ccc(F)cc2)C1C(=O)c1cc2ccccc2o1 (configuration not stated) do in these assays?
ROC1-CUL1 inh: 3

How did Cc1ccc(-c2csc(SC3C(=O)N(c4ccccc4)N=C3c3ccccc3)n2)cc1 (configuration not stated) do in these assays?
ROC1-CUL1 inh: 83*

How did O=C1NN(c2ccccc2)C(=O)/C1=C/c1cc(Cl)ccc1OCCCOc1ccccc1 do in these assays?
ROC1-CUL1 inh: 4

How did Cc1c(C(=O)N(Cc2ccncc2)C[C@@H]2CCC(=O)N2)oc2c(F)cccc12 do in these assays?
ROC1-CUL1 inh: 5

How did CN=C1CC=CC=C(C(=O)/C=C/c2c(Cl)cccc2Cl)C1=O do in these assays?
ROC1-CUL1 inh: 23

Results for O=C(O)c1ccnc(SCC(=O)c2ccccc2)c1 ?
ROC1-CUL1 inh: 6

What do the screens show for `COc1cc(CNc2ccc(N3CCCCC3)cc2)cc(Cl)c1OCc1cccs1`?
ROC1-CUL1 inh: -1

Results for O=C1/C(=C\c2ccco2)SC(=S)N1c1cccc(O)c1 ?
ROC1-CUL1 inh: 9

Results for CCOC(=O)c1cc(-c2ccc(/C=C(\C#N)c3nc4ccc(C)cc4[nH]3)o2)ccc1Cl ?
ROC1-CUL1 inh: -4

Results for CCc1nn2cc(-c3nonc3C)nc2s1 ?
ROC1-CUL1 inh: 3

How did Cc1ccc(N=NC2=CCC(=O)C(=O)C=C2)cc1 do in these assays?
ROC1-CUL1 inh: 2

What do the screens show for `Cc1cccc(OCC(=O)NC(C)C(=O)N/N=C/c2ccc(OCc3c(C)cc(C)cc3C)cc2)c1` (configuration not stated)?
ROC1-CUL1 inh: 12

What do the screens show for `O=c1[nH]cnc2c1sc1nc(-c3cccs3)cc(-c3ccc(Cl)cc3)c12`?
ROC1-CUL1 inh: 5

Results for Cc1cc(/C=C2/C(=O)NC(=S)N(c3ccc(F)cc3)C2=O)c(C)n1-c1ccc(O)cc1 ?
ROC1-CUL1 inh: 10

What do the screens show for `O=C(O)c1ccc(/C=c2/sc3n(c2=O)C(c2cccs2)C2=C(N=3)c3ccccc3CC2)cc1` (configuration not stated)?
ROC1-CUL1 inh: 56*

How did COC(=O)c1c(C)sc(-c2c(-c3cccc(OC)c3)[nH]c3c2c(=O)[nH]c(=O)n3C)c1O do in these assays?
ROC1-CUL1 inh: 24

Results for COC(=O)c1cc(NC(=O)C(C)C)ccc1O ?
ROC1-CUL1 inh: -6

What do the screens show for `O=C(C(C(=O)c1ccccc1)=C(C(=O)c1ccccc1)C(=O)c1ccccc1)c1ccccc1`?
ROC1-CUL1 inh: 15

How did Cc1ccc(-c2c3c(=O)n(C)c(=O)n(C)c3cn2-c2ccc(Cl)cc2)cc1 do in these assays?
ROC1-CUL1 inh: -8

Results for Cc1ccc(/C=C2\C(=O)NN(c3ccc(I)cc3)C2=O)cc1 ?
ROC1-CUL1 inh: 63*

How did NC(=O)c1c(NC(=O)CCn2cnc3ccccc3c2=O)sc2c1CCCC2 do in these assays?
ROC1-CUL1 inh: 3

What do the screens show for `COc1cc(NC(=O)CSc2nc(-c3ccc(C)cc3)nc3c2Cc2ccccc2O3)cc(OC)c1`?
ROC1-CUL1 inh: 5

Results for O=C(Nc1ccc(-c2cccc(F)c2)cc1)C1CCCN(C(=O)c2ccoc2)C1 (configuration not stated) ?
ROC1-CUL1 inh: 92*

What do the screens show for `COC(=O)/C(C#N)=C/c1c(OC)[nH]c2ccccc12`?
ROC1-CUL1 inh: -10

How did CCOC(=O)C1=C(C)OC(=N)C(C#N)C1c1ccc(COc2ccccc2[N+](=O)[O-])o1 (configuration not stated) do in these assays?
ROC1-CUL1 inh: -7

Results for CCC(CC)C(=O)Nc1nccs1 ?
ROC1-CUL1 inh: 12

How did O=[N+]([O-])c1sccc1-c1ccsc1 do in these assays?
ROC1-CUL1 inh: 29*

Results for COC(=O)c1ccc(/C=C2\SC(=S)N(CO)C2=O)cc1 ?
ROC1-CUL1 inh: 4

What do the screens show for `CC(C)c1ccc(N2C(=O)/C(=C/c3ccc(Sc4ccccc4)o3)C(=O)NC2=S)cc1`?
ROC1-CUL1 inh: 97*

Results for Cc1oc(-c2cc3c(cc2Cl)OCO3)nc1CN1CCCCC1CCO (configuration not stated) ?
ROC1-CUL1 inh: 0

How did CC1=NN(c2ccc(C(=O)O)cc2)C(=O)/C1=C/c1cc(C(C)(C)C)c(O)c(C(C)(C)C)c1 do in these assays?
ROC1-CUL1 inh: 12

How did CCCc1nc2ccccc2c(NC(=O)CN2CCCCCC2)c1CC do in these assays?
ROC1-CUL1 inh: 2

What do the screens show for `CCOC(=O)C1=C(C)N=c2s/c(=C\c3cc4c(cc3Br)OCO4)c(=O)n2C1c1ccc(Cl)cc1` (configuration not stated)?
ROC1-CUL1 inh: -3

Results for O=C1NN(c2ccc(Cl)c(Cl)c2)C(=O)/C1=C/c1ccccc1 ?
ROC1-CUL1 inh: 21

What do the screens show for `Cc1ccc(CNC(=O)N=C2CN(CC(C)C)C(=O)c3ccccc32)cc1`?
ROC1-CUL1 inh: 2

What do the screens show for `CC1(C(=O)N2CCCC(CCc3ccccc3)C2)CC1` (configuration not stated)?
ROC1-CUL1 inh: 4

Results for OCc1ccc(C#Cc2ccccc2)o1 ?
ROC1-CUL1 inh: 81*

How did CCOC(=O)c1c(C)n(-c2ccccc2)c(C)nc1=S do in these assays?
ROC1-CUL1 inh: 11

What do the screens show for `CC1=Nc2ncnn2C(c2cccc(F)c2)C1C(=O)Nc1ccccc1C` (configuration not stated)?
ROC1-CUL1 inh: 10

How did C[n+]1c2ccccc2n2nc3c(cc21)c1cccc2cccc3c21 do in these assays?
ROC1-CUL1 inh: 13

How did Cc1ccc(N=C2C(=O)N(C)c3cccc4c3C2c2ccccc2C4=O)cc1 (configuration not stated) do in these assays?
ROC1-CUL1 inh: -1

What do the screens show for `O=C(c1cn(C/C=C/c2ccccc2)nn1)N1CCCC1`?
ROC1-CUL1 inh: -1

Results for COc1cccc(-c2cnnc(N(C)Cc3nccn3C)n2)c1 ?
ROC1-CUL1 inh: 0

Results for CCOC(=O)c1c(C)n(-c2ccccc2)c2ccc(OC(=O)c3ccccc3Cl)cc12 ?
ROC1-CUL1 inh: -2

What do the screens show for `O=C1NC(=Nc2ccc(F)cc2)S/C1=C\c1ccc2c(c1)OCO2`?
ROC1-CUL1 inh: -9

What do the screens show for `Cc1ccc(-c2nn3c(-c4ccc(C)cc4)nnc3c3ccccc23)cc1`?
ROC1-CUL1 inh: 3

How did CCCCOC(=O)c1cc(-c2ccc(CC3=NC(=S)NC3=O)o2)ccc1Cl do in these assays?
ROC1-CUL1 inh: 1

Results for O=C1/C(=C\c2ccccc2)SC(=S)N1c1cccc(Cl)c1 ?
ROC1-CUL1 inh: -1

What do the screens show for `COc1ccc(NS(=O)(=O)c2ccc3c(c2)[C@H]2C=CC[C@H]2[C@@H](c2ccc(C(=O)O)cc2)N3)cc1`?
ROC1-CUL1 inh: 97*

Results for O=C(O)c1ccc(-n2cncn2)cc1 ?
ROC1-CUL1 inh: -1
